# Source: PubChem BioAssay (NCI)
# This is part of a sample that, as a whole, favours compounds with a hit. Of some 83,000 tested, about 20% had one in any assay.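 The endpoint reported here, percent growth, reads 100 for growth as untreated, 0 for no net growth and -100 for all cells dead.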 A number with no mark means an inactive call. Active and inactive are the calls of the source. How the source made its calls: active means growth percent below 10; inactive means the rest.
# Assays:
# Assay in all cases: NCI-60 one-dose screen, 48 h (100 = growth as untreated, 0 = no growth, -100 = all killed)
# Conditions in all cases: 10 µM unless noted
# [1] = tested on: SK-MEL-2 melanoma
# [2] = tested on: EKVX NSCLC
# [3] = tested on: SN12C renal
# [4] = tested on: UO-31 renal
# [5] = tested on: TK-10 renal
# [6] = tested on: ACHN renal
# [7] = tested on: CAKI-1 renal
# [8] = tested on: A498 renal
# [9] = tested on: CCRF-CEM leukemia
# [10] = tested on: MOLT-4 leukemia
SMILES,growth [1],growth [2],growth [3],growth [4],growth [5],growth [6],growth [7],growth [8],growth [9],growth [10]
CC(C)(Sc1cc(C(C)(C)C)c(O)c(C(C)(C)C)c1)Sc1cc(C(C)(C)C)c(OC(=O)CCCC(=O)O)c(C(C)(C)C)c1,76%,53.5%,41.4%,38%,74.2%,47%,59%,60.2%,43.5%,36.9%
C=CCn1c(C)nc2ccc(Nc3nc(Nc4ccc5nc(C)n(CC=C)c5c4)c4ccccc4n3)cc21,-83.8% (active),2.58% (active),-74.9% (active),-91.4% (active),-88.5% (active),-80% (active),-24.1% (active),99.5%,-20.8% (active),-45.5% (active)
COC(=O)/C=C1/SC(=Nc2ccc(C(F)(F)F)cc2)N(CCc2c[nH]c3ccc(O)cc23)C1=O,-33.5% (active),41.1%,-69% (active),-18.5% (active),11.7%,-46.1% (active),31.4%,-1.57% (active),-9.32% (active),-36.2% (active)
NC(=O)c1ccc(-c2c3ccccc3cc3c2ccc2ccccc23)cc1,43.7%,67.7%,72.9%,57.5%,70.2%,57.2%,61.7%,70%,37.8%,40.5%
O=[N+]([O-])c1ccc(O)cc1Br,97.8%,98%,98%,83.8%,99.9%,99.2%,94.5%,81.6%,95.2%,104%
CC1CCc2c(C(=O)Nc3ncc(Cc4cccc([N+](=O)[O-])c4)s3)csc2C1 (stereo not given),52.7%,25.6%,41.7%,32.4%,46.7%,30.5%,19.2%,10.7%,16.8%,26%
COc1cc(C2c3cc(OC(C)=O)c(OC)cc3CC3C(=O)OCC32)ccc1OC(C)=O (stereo not given),132%,111%,93.2%,78.2%,122%,94.3%,97.1%,180%,92.4%,112%
CSc1nc(N)c(NS(=O)(=O)c2ccc(C(C)=O)cc2)c(=O)[nH]1,100%,97.2%,101%,100%,119%,108%,90.1%,105%,109%,112%
Cc1cc(S(=O)(=O)/N=C(\N)n2nc(C)c(C)c2C)c(SCc2ccccc2)cc1Cl,-12.3% (active),38.9%,76.3%,23.8%,116%,71.2%,71.9%,85.1%,41.5%,46%
Cc1ccc(/C=C2\COc3ccc(O)cc3C2=O)cc1,117%,97.8%,79.9%,58.9%,102%,94%,80.8%,109%,2.21% (active),40.6%
C#CCOc1ccc2ncnc(Nc3ccc(NC(=O)C=C)cc3)c2c1,-0.222% (active),2.42% (active),1.14% (active),-26.4% (active),-62.7% (active),-96.6% (active),24.3%,74.1%,-39.5% (active),-34.7% (active)
CC(C)c1ccc(Cc2cnc(NC(=O)c3cc(Br)cs3)s2)cc1,23.7%,43.9%,49.7%,55%,46.7%,41.6%,31.3%,18.8%,20%,43.2%
O=S(=O)(Nc1cc(Cl)ccc1Cl)c1ccc(-c2cnc(C3CC3)o2)cc1,39%,58.7%,60.3%,49.6%,60%,34.2%,33.5%,-7.01% (active),20%,44.1%
Nc1c(C(=O)Nc2ccncc2)sc2nc3c(cc12)C(O)CCC3 (stereo not given),97.4%,99.9%,96.3%,81.8%,91%,96.4%,99.6%,112%,94.6%,98%
COc1cc(C2CC(c3ccc(Nc4nc(Nc5ccc(Cl)cc5)nc(Nc5ccc(Cl)cc5)n4)cc3)=NN2C(C)=O)cc(OC)c1OC (stereo not given),80.4%,94%,102%,84.8%,118%,96.7%,90.4%,113%,101%,79%
O=c1scc(-c2ccc(C(F)(F)F)cc2)s1,77.8%,78.8%,96.7%,89.4%,82.8%,99.8%,73%,77.5%,88.5%,94.5%
CCCCNC(=O)Oc1ccc(/C(=C(/C)Cc2ccc(OC)cc2)c2ccc(OCCN3CCCC3)cc2)cc1,85.2%,67.6%,72.6%,53.5%,81.2%,91.9%,70.5%,59.6%,46%,34.4%
COc1ccc(-c2nc3c(ncc4ccc(=O)[nH]c43)s2)cc1,106%,63.8%,78.2%,72.1%,73.8%,59.9%,67.6%,42.3%,72.6%,31.8%
CCOc1nc(-c2ccccc2)cc2c(O)c(C(=O)N/N=C/c3ccccc3)[nH]c(=O)c12,36.5%,96.1%,110%,93.2%,151%,107%,104%,91.3%,106%,79.7%
COc1cc(-c2nccc3[nH]c(-c4ccc5cc[nH]c5c4)nc23)cc(OC)c1OC,15.2%,30.9%,30.9%,13.6%,10.7%,2.78% (active),29.7%,-2.61% (active),5.28% (active),18.5%
O=C1/C=C/[C@@H](O)[C@@H]2C[C@@H](O)C[C@H]2/C=C/CCC[C@H](CCc2ccccc2)O1,-8.8% (active),8.4% (active),11.8%,14.7%,-26% (active),7.03% (active),-8.69% (active),-28.2% (active),13.1%,9.48% (active)
CCOC(=O)C1=C(C)NC(=O)NC1c1c(Cl)n(CCCl)c2ccccc12 (stereo not given),106%,97.8%,101%,68.5%,34.1%,99%,86.6%,95.3%,-54.5% (active),103%
O=S(=O)(NCCNc1nccc(-c2c(-c3ccc(F)c(O)c3)nc3sccn23)n1)c1ccc(O)cc1,19.8%,56.3%,38.2%,6.46% (active),46.3%,33.3%,27.2%,43.4%,22.2%,19.3%
Ic1ccc(OCCCCn2ccnc2)cc1,80.7%,62.1%,76.6%,63.8%,45.3%,59.4%,70%,36.2%,55.1%,82.2%
Cc1ccc2c(n1)C(=O)C(Br)=C(C1CCCC1)C2=O,112%,98.9%,95.2%,78.3%,120%,77.9%,90.8%,108%,26.2%,34.6%
